CHO-K1 Ca ag: counter-screen for M1 agonists: effect in parental CHO-K1 cells; AID 602248, 2012; activation, % at 3 µM; 360,000 compounds, 0.48% hits; Fluo-8 calcium fluorescence; scaled to maximal ATP response, vehicle zero; in the data active = activation above about 15%;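 also: untransfected CHO-K1 host cells lacking M1 receptor as counterscreen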
M1 antag: human M1 muscarinic receptor antagonists, primary screen, CHO-K1 cells, Fluo-8 calcium fluorescence, 1536-well. Muscarinic acetylcholine receptor M1 (Homo sapiens), P11229. CHO-K1 hM1, ACh EC80 antagonist. inhibition, % at 3 µM. 360,000 compounds, 1.3% hits. AID 588852, 2011;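 active = percent inhibition above its own plate's cutoff, namely the mean of that plate's compound wells plus 3 SD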;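 also: peak over basal fluorescence ratio during 140 s after agonist addition; 0% = ACh EC80 plus DMSO and 100% = DMSO alone without agonist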
Target sequence (P11229 whole entry, looked up): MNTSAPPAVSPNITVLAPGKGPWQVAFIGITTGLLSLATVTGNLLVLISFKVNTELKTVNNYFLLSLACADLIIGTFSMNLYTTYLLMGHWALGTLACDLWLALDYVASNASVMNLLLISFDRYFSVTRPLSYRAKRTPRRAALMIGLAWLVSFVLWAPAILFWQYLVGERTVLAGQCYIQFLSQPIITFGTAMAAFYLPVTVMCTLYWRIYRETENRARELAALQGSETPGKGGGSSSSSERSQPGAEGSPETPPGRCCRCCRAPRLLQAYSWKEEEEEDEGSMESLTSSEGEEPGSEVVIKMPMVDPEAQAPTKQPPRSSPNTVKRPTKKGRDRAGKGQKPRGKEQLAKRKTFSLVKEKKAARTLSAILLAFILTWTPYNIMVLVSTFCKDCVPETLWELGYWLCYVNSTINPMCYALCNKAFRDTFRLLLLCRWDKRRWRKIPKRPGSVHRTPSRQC
M1 PAM: human M1 muscarinic receptor positive allosteric modulators, primary screen, CHO-K1 cells, Fluo-8 calcium fluorescence, 1536-well; CHO-K1 hM1, ACh EC20; 0% = ACh EC20, 100% = maximal ACh; activation, % at 3 µM; 360,000 compounds, 0.088% hits; in the data active = activation above about 19%, passing the limit was not always enough
CHO-K1 Ca PAM: nonselective calcium activators in parental CHO-K1 cells, primary screen, counter-screen for M1 PAM project, cell-based, Fluo-8 calcium fluorescence, full deck, 1536-well | ATP EC20; 0% at ATP EC20, 100% at ATP max | activation, % at 3 µM | 360,000 compounds, 0.02% hits | AID 602247, 2012;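 active = activation above the run cutoff, the mean activation of all test compounds plus 3 SD, cut at about 40% in these data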;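 also: peak over basal fluorescence ratio in a 140 s read after ATP addition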
CHO-K1 Ca antag: nonselective inhibitor or artifact in parental CHO-K1 cells; ATP-induced calcium, Fluo-8 fluorescence; inhibition, % at 3 µM; 360,000 compounds, 0.6% hits; AID 602250;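 active = inhibition above a per-plate cutoff, the plate's mean sample inhibition plus 3 SD, cut at about 24% in these data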;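 also: 0% = DMSO plus EC80 ATP and 100% = DMSO alone without ATP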
M1 ag: human M1 muscarinic receptor agonists, primary screen, Fluo-8 calcium fluorescence, CHO-K1 cells, HTS; activation, % at 3 µM; CHO-K1 hM1, agonist mode; 0% DMSO, 100% acetylcholine EC100; 360,000 compounds, 0.33% hits; Muscarinic acetylcholine receptor M1 (Homo sapiens), P11229;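 active = activation above the run's mean compound activation plus 3 SD, cut at about 16% in these data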;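 also: peak over basal fluorescence ratio within a 140 s kinetic read after compound addition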
* marks the source's active call; other numbers are inactive results. Sampled rows, rich in hits. Any-hit rate of the full collection: about 2.3%.

SMILES | CHO-K1 Ca ag | M1 antag | M1 PAM | CHO-K1 Ca PAM | CHO-K1 Ca antag | M1 ag
COc1ccc(C(=O)NC(=S)NNC(=O)c2ccc(C)cc2)cc1 | 82* | 31 | -21 | -25 | 14 | 87*
O=C(c1cc(-c2ccco2)on1)N1CCc2ccccc2C1 | 0 | -22 | 28* | 17 | -45 | 3
CCCCCCCCCCOC(=O)Cn1c(COc2ccccc2)[n+](C)c2ccccc21 | 1 | 70* | -30 | 2 | 5 | -6
O=C(Nc1ccc(OC(F)(F)F)cc1)Nc1cccc([N+](=O)[O-])c1 | 16* | 34 | -14 | -1 | 23 | 2
COc1cc(NC(=O)c2cc([N+](=O)[O-])ccc2NC(=O)CN2CCN(c3ccccn3)CC2)cc(OC)c1 | 2 | 34* | -11 | -2 | -4 | -4
COc1ccc(C)cc1NC(=S)N1CC(C)OC(C)C1 (centres undefined) | 0 | 3 | 1 | -14 | -10 | -1
Fc1ccc(-[n+]2nc(Nc3ccccc3)sc2-c2c3ccccc3cc3ccccc23)cc1 | 3 | 26 | -8 | 15 | -7 | 19*
FC(F)(F)c1cccc(N2CCN(C(=S)NC3CCCC3)CC2)c1 | 3 | 33* | -12 | 3 | 2 | -3
CSc1nc(N)nc(SCC(=O)Nc2ccc(Cl)cc2)c1C#N | 7 | 6 | -1 | 2 | 0 | 2
O=C(COc1ccc(Cl)cc1Cl)NC(=O)NC1CCCC1 | 0 | 2 | -10 | -25 | 14 | -7
O=C(CN1C(=O)NC2(CCCC2)C1=O)NNC(=O)c1ccccc1 | 1 | -2 | 2 | -1 | 0 | -1
CCOC(=O)c1csc(NC(=O)c2ccc(S(=O)(=O)N(CC)CC)cc2)n1 | 15* | -5 | 7 | 14 | -10 | -2
Nc1nnc(CC(=O)Nc2ccccc2)s1 | 0 | -2 | 19 | -24 | 1 | 4
CCOC(=O)C1CCCN(c2ncnc3c2oc2ccccc23)C1 (centres undefined) | 4 | 21 | -11 | -8 | 24* | 0
O=C(NCC1CCCCC1)c1ccc2sc([C@H]3C[C@H](O)[C@@H](CO)O3)nc2c1 | 2 | -8 | 8 | -13 | 35* | -2
CC(C)Cn1c(N)c(C(=O)COC(=O)CC23CC4CC(CC(C4)C2)C3)c(=O)n(C)c1=O | 0 | 33* | -3 | -3 | 16 | -1
COc1ccc(-n2nc(C(=O)NCC(=O)Nc3cc(OC)c(OC)c(OC)c3)c3ccccc3c2=O)cc1 | 6 | 27* | -13 | -14 | 2 | -2
COc1ccc(C(=O)NC(=S)NNC(=O)c2c(-c3ccccc3)noc2C)cc1OC | 15 | -1 | 0 | -6 | -7 | 16
Cc1cc(C(=O)Nc2ccc(S(=O)(=O)N3CCCC3)cc2)cs1 | 1 | -6 | 3 | -13 | 25* | -7
Cc1noc(C)c1CCC(=O)NC1CCCN(Cc2ccc(CC(C)C)cc2)C1 (centres undefined) | 3 | 54* | -22 | -13 | -9 | -5
CCN(c1ccc(NC(=O)COC(=O)C2CCN(c3ccc(C(F)(F)F)cn3)CC2)cc1)C(C)C | 1 | 35* | -20 | -9 | -15 | -8
COC(=O)c1ccc(N2CCN(c3ccccc3)CC2)c(N)c1 | 1 | -10 | 10 | 18 | -4 | -4
CN(C)CCCOc1ccc2c(c1)Sc1ccccc1CC2=O | 4 | -2 | 0 | 25 | -2 | 24*
CCOC(=O)N1CCC(NC(=O)C2CCN(Cc3nc(-c4ccc(CC)cc4)oc3C)CC2)CC1 | 0 | -23 | 5 | 12 | 2 | -10
O=C(CN1CCN(S(=O)(=O)c2ccc(Br)cc2)CC1)Nc1ccc(F)cc1 | 2 | 1 | -3 | 16 | -10 | -3
